High-throughput results deposited in PubChem by several laboratories.
Rows were chosen to be rich in hits. Some 1.4% of all compounds tested hit in one or more screens of this group.
PfHsp40 rescue – rescue of yeast from PfHsp40 toxicity, primary screen, S. cerevisiae, ATP luminescence; growth rescue, % at 12.5 µM; S. cerevisiae expressing PfHsp40, growth rescue; 340,000 compounds, 0.68% hits; in the data active = growth rescue above about 28%, passing the limit was not always enough; inconclusive = no clear call, values can overlap the other calls;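 note: yeast W303a lacking pdr1 and pdr3 grown in galactose medium; growth measured after three days at 30 °C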
Sa ugtP lethal – growth inhibition of ugtP-null S. aureus, primary screen, RN4220 ugtP deletion, OD600 | 330,000 compounds, 0.54% hits | 16 h | growth inhibition, % (no concentration beside the values); in the data active = growth inhibition above about 68%;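 note: plate controls were untreated wells for no effect and antibiotic for full effect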
RN4220 kill – growth inhibition of S. aureus RN4220, primary screen, OD600; inhibition, % (concentration not given with the values); 16 h; 330,000 compounds, 0.33% hits; in the data active = inhibition above about 85%;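 note: plate controls were untreated cells for no effect and reference antibiotic for full effect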
BJeLR viability – MLPCN primary cell-based screen for lethality selective to Ras in HRASV12 cells. AID 1554, 2009. inhibition, % (test concentration not listed). 300,000 compounds, 0.17% hits. BJeLR (HRASV12) viability, CellTiter-Glo ATP luminescence, 48 h; in the data active = inhibition above about 50%; inconclusive = no clear call, values can overlap the other calls
Y pestis TopoI – Yersinia pestis topoisomerase I inhibitors, primary screen, biochemical, cleavage product accumulation, plate reader, single point; DNA topoisomerase I (Yersinia pestis CO92); activity, % at 10 µM; Y. pestis Topo-I cleavage product accumulation; 360,000 compounds, 0.064% hits; AID 504884, 2011; in the data active = activity above about 50%, passing the limit was not always enough; inconclusive = no clear call, values can overlap the other calls
PrP UTR inh – inhibition of PrP 5' UTR reporter expression | cell-based PrP 5' UTR mRNA reporter, plate reader | inhibition, % (test concentration not listed) | 340,000 compounds, 0.35% hits; in the data active = inhibition above about 52%; note: 0 = median of the neutral control wells
The depositor's hits bear a star; ? = inconclusive; nt = not tested or not shown.

SMILES	PfHsp40 rescue	Sa ugtP lethal	RN4220 kill	BJeLR viability	Y pestis TopoI	PrP UTR inh
CC1CN(C(C)CO)C(=O)c2cc(NC(=O)Cn3cnnn3)ccc2OC1CN(C)Cc1ccc(Oc2ccccc2)cc1 (stereo not drawn)	nt	-4.5	2.1	nt	nt	nt
O=C(Nc1cccc(O)c1)c1ccc(C(F)(F)F)cc1	-0.2	-5.7	1.1	8.6	0.5	-83.1
CC(=O)c1cccc(NC(=O)c2ccc([N+](=O)[O-])o2)c1	0.3	91.0*	43.2	-11.8	-9.5	-27.0
COC(=O)C1=C(c2ccc(F)cc2OCc2ccccc2)CC2CCC1N2C(=O)NCc1ccc2[nH]ccc2c1 (stereo not drawn)	nt	21.1	-8.1	nt	nt	nt
Cc1ccc(C2C3C(=O)N(C)C(=O)C3[C@]3(C)C(=O)N(Cc4ccc(-c5ccccc5)cc4)CC(=O)N23)o1 (stereo partly drawn)	nt	-2.6	4.1	nt	nt	nt
O=C(O)c1cccc(NN=Cc2cccs2)c1	nt	20.1	-6.4	nt	nt	nt
CCOC(=O)c1sc(N)nc1-c1ccccc1	94.4*	11.6	3.6	1.0	1.5	-5.4
CC1CN(C(C)CO)C(=O)c2cc(NC(=O)c3ccncc3)ccc2OC1CN(C)C(=O)Nc1ccccc1 (stereo not drawn)	nt	0.4	1.6	nt	nt	nt
CCN1CC2C3C(=O)N(Cc4ccccc4)C(=O)C3[C@](Cc3ccccc3)(C1=O)N2C(=O)c1ccc(Br)cc1 (stereo partly drawn)	nt	-7.6	7.6	nt	nt	nt
CCCCOc1ccc(-c2csc(N)n2)cc1[N+](=O)[O-]	140.9*	8.3	8.5	-2.8	-5.4	-79.0
O=C(Nc1ncccc1O)c1cccc(S(=O)(=O)N2CCCc3ccccc32)c1	62.3*	0.8	12.9	7.9	8.9	-2.3
CCOC(=O)c1sc(-c2ccc(C(F)(F)F)cc2)nc1O	132.4*	-6.2	18.9	11.8	4.4	-68.6
CCn1cc(C(=O)O)c(=O)c2cc(F)c(N3CCN(C(=S)NC(=O)c4ccccc4F)CC3)cc21	0.1	99.3*	99.1*	-1.0	8.7	-30.1
O=C(NC(Nc1ncc(S(=O)(=O)c2ccc([N+](=O)[O-])cc2)s1)(C(F)(F)F)C(F)(F)F)c1ccc(Cl)cc1	-0.2	nt	nt	70.3*	-3.6	-12.2
C=CC1c2cc(C)ccc2N(S(=O)(=O)c2ccc(C)cc2)C(c2ccc(OC(C)=O)cc2)C1(C#N)C#N (stereo not drawn)	nt	16.6	13.3	nt	nt	nt
COc1ccc2cnn(-c3ccccc3C)c(=O)c2c1OC	136.0*	2.7	-0.5	-1.9	8.3	-9.8
COc1ccc(-c2cc(C(=O)N3CCN(c4ncccn4)CC3)c3ccccc3n2)c(OC)c1	?	-1.0	0.8	1.2	25.2	-11.7
CC[C@@H]1C(c2ccc(F)cc2)=NN(c2ccccc2)[C@H]1C(=O)N1CCOC1=O	1.4	12.7	1.5	nt	-3.8	-25.5
CC(C)[C@H](CN1CCC[C@H]1CN1C(N)=NC[C@@H]1Cc1ccccc1)N1C[C@@H](Cc2ccccc2)N(CCc2ccc(Cl)c(Cl)c2)C1=N	35.4*	nt	nt	nt	-6.7	3.4
Cc1ccc(C(C)NC(=O)c2cc(C)oc2C)cc1 (stereo not drawn)	48.2*	-2.1	2.7	-6.6	1.9	-21.2
Nc1cc2c(cc1[N+](=O)[O-])-c1ccccc1C2=NO	73.2*	nt	nt	nt	-49.7	-18.9
O=C(O)c1ccc(N=Cc2c(O)ccc3oc4c(c23)CCCC4)cc1	2.2	nt	nt	-0.6	-0.8	-9.5
CC(C)(C)OC(=O)NCCCCC(NC(=O)c1nc[nH]c1C(=O)NC(CCCCNC(=O)OC(C)(C)C)C(=O)OC(C)(C)C)C(=O)OC(C)(C)C (stereo not drawn)	nt	3.0	5.6	nt	nt	nt
O=C(CSc1ccc(Cl)cc1)c1ccco1	0.0	81.2	4.3	-13.0	4.3	-24.8
Fc1ccc(C=NNC(=S)Nc2ccc(Cl)cc2Cl)cc1	nt	2.1	-4.7	nt	nt	nt
SMILES	PfHsp40 rescue	Sa ugtP lethal	RN4220 kill	BJeLR viability	Y pestis TopoI	PrP UTR inh
O=C(Cn1ccccc1=S)c1ccc(Cl)c(Cl)c1	nt	-2.1	2.4	11.5	-1.0	nt
Cc1ccc(NC(=O)COC(=O)c2cccnc2)c(C)c1	-0.5	-6.2	1.9	24.2	3.8	-16.1
O=C(CSc1ccccc1Cl)c1ccco1	-1.9	87.3*	14.7	-1.4	1.5	-13.6
COCCNC(=S)N/N=C(\C)CCc1ccc2c(c1)OCO2	34.8*	nt	nt	4.2	3.9	-13.2
COc1ccc(Cl)cc1C(=O)CSc1nnnn1C1CCCCC1	7.2	-2.0	2.6	-8.9	4.0	-23.7
O=C(C=Cc1ccccc1)N1CCN(CC(O)COc2ccccc2)CC1 (stereo not drawn)	nt	6.6	3.7	nt	nt	nt
O=C1NC(Cc2ccccc2)c2nc3cc(F)c(F)cc3c(=O)n2-c2cc3ccccc3cc21 (stereo not drawn)	nt	nt	nt	nt	-6.4	nt
O=C1NC(Cc2ccccc2)C(=O)N2C1C[C@]1(Br)c3ccccc3N(S(=O)(=O)c3ccc(F)cc3)C21 (stereo partly drawn)	nt	-6.3	13.9	nt	nt	nt
Cc1ccc(C(C)C)c(OCc2nn(CC(=O)c3ccc(Cl)cc3)c3[n+]2CCCCC3)c1	0.1	99.4*	100.5*	-8.2	5.0	-10.1
O=C(O)CC/C(=N/Nc1ccc([N+](=O)[O-])cc1)C(=O)O	134.7*	nt	nt	3.7	5.3	-20.1
CCN1C(=O)C(=CN2CCN(C)CC2)SC1=S	nt	2.0	5.9	nt	nt	nt
O=C(Nc1cccnc1Cl)c1ccc(Cl)cc1	8.5	15.2	4.9	-0.4	24.8	-32.8
COc1ccc(Cl)cc1C(=O)CSc1nnnn1C1CCCC1	31.7*	1.5	5.6	nt	20.6	-19.3
CCCCCCNC(=O)c1cccc(-c2ccc(C)c3ccccc23)n1	-1.4	89.9*	-4.2	-4.4	6.4	-10.1
O=C(NCc1cccnc1)Nc1ccc(Br)cc1	-0.1	5.5	-0.6	2.5	6.8	-37.4
C=CCNC(=O)COC(=O)C=Cc1cccs1	nt	-3.6	3.6	nt	nt	nt
CC(C)(O)CCC(O)[C@](C)(O)C1CC[C@@]2(O)C3=CC(=O)C4CC(O)C(O)C[C@]4(C)C3CC[C@]12C (stereo partly drawn)	nt	-3.5	4.9	nt	nt	nt
COc1ccccc1N=Cc1c(C)[nH]n(-c2ccc(C)cc2C)c1=O	57.8*	-1.7	1.6	-1.1	-3.1	-15.9
Cc1cc(NC(=O)Nc2cccc(Cl)c2)n(-c2ccccn2)n1	100.7*	-8.5	-16.0	-10.7	-18.1	-9.8
CCOc1ccc(NC(=O)c2cnccn2)cc1	-0.5	2.7	0.2	1.1	-1.7	-23.6
